# Screens as filed in PubChem.
# Only some compounds are listed: those with a hit (about 2.4% of all), similar ones and a draw of the others.
# HSP90 refold inh = blocks HSP90-mediated luciferase refolding in reticulocyte lysate; Rabbit reticulocyte lysate, luciferase refolding luminescence, 3 h; inhibition, % at 5.6 µM; 290,000 tested, 0.91% active;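 active means inhibition above the screen-wide mean plus 3 SD, computed separately per campaign, cut at about 16% in these data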;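 further: 0% = DMSO wells and 100% = 60 µM geldanamycin wells; inhibitors lower the luminescence because luciferase stays unfolded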
# HSF1 inh = HSF1 inhibition | NIH3T3-HGL HSE-luciferase, MG132-induced, luminescence 8 h; hits give low values | activity change, negative = inhibition, % at 7.5 µM (by protocol) | 300,000 tested, 0.77% active;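 active means more than half of replicate wells show activity change below -50%, luminescence cut by over half; inconclusive means some wells, but at most half, below -50%; inactive means no replicate well below -50%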;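 further: luciferase reports HSF-1 transcriptional activity via heat shock element; 0% = median of DMSO wells and -100% = zero luminescence signal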
# STAT1 inh = STAT1 signaling inhibition; NIH 3T3 STAT1-luciferase reporter, IFN-gamma, luminescence; 200,000 tested, 0.35% active; inhibition, % at 5.5 µM;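 active means inhibition above a set limit, the mean inhibition across all tested compounds plus 3 SD, cut at about 34% in these data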;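 further: 0% = IFN-gamma with DMSO and 100% = IFN-gamma with 300 µM nifuroxazide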
# PPC-1+TRAIL kill = compounds killing PPC-1 cancer cells with TRAIL present (potentiator screen, no TRAIL-free arm); PPC-1 cells + TRAIL, ATPLite viability luminescence; cell killing (% activity), % at 4 µM or 5 µM; 220,000 tested, 0.41% active;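 active means cell killing above 50% in the first pass at 4 µM, then a duplicate retest at 5 µM averaging 50% or more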;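 further: plate controls were cells with TRAIL plus DMSO for no effect and medium-only wells lacking cells for full effect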
# TRAIL sens C8 = sensitizes caspase-8 expressing cells to TRAIL | NB7+C8 cells + TRAIL, ATPlite viability luminescence | inhibition (viability loss, TRAIL sensitization), % at 10 µM | 360,000 tested, 1% active;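 active means compounds causing at least 50% loss of cell viability in the single-dose screen, relative to plate controls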
# STAT3 blocker = reduces IL-6 driven STAT3 reporter signal | U3A cells, IL-6 STAT3-luciferase reporter, luminescence; host cell line lacks STAT1 | inhibition, % at 5.5 µM | 190,000 tested, 0.89% active | AID 862;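 active means inhibition above the mean inhibition across all screened compounds plus 3 SD, cut at about 44% in these data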;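 further: 0% = DMSO only wells and 100% = 100 µM nifuroxazide control wells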
# HSP90 inh confirm = HSP90 inhibition, confirmation assay; shares compounds with HSP90 refold inh; rabbit reticulocyte lysate, luciferase refolding luminescence, 3 h; inhibition, % at 5.9 µM; AID 1846; 2,300 tested, 64% active; in the data active means inhibition above about 18%;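 further: 0% = vehicle wells and 100% = reference inhibitor wells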
# luciferase ctr = blocks native firefly luciferase in HSP90 counter-screen; shares compounds with HSP90 refold inh; purified native firefly luciferase, luminescence; inhibition, % at 5.9 µM; 2,300 tested, 48% active;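 active means inhibition above the mean inhibition of all tested sample wells plus 3 SD, cut at about 10% in these data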;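 further: 0% = DMSO with luciferase and 100% = wells lacking luciferase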
# Target sequence (P08659 whole entry, looked up): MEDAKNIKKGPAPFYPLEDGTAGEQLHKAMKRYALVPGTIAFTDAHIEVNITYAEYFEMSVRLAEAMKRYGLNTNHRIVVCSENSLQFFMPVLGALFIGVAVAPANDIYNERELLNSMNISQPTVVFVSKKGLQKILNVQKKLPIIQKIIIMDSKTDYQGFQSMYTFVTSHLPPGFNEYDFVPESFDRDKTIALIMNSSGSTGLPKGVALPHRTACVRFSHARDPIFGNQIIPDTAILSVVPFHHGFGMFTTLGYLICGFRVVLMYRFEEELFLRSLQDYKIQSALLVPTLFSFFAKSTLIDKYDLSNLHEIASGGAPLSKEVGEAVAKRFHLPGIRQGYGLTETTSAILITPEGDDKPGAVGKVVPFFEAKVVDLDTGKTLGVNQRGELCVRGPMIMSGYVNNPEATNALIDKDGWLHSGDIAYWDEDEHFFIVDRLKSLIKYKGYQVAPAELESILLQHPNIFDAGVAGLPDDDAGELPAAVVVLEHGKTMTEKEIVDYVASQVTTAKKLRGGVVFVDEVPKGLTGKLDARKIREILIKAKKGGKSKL
# The depositor's hits bear a star; ? = inconclusive; . = no result shown.
SMILES,HSP90 refold inh,HSF1 inh,STAT1 inh,PPC-1+TRAIL kill,TRAIL sens C8,STAT3 blocker,HSP90 inh confirm,luciferase ctr
CC(C)(C)NC(=O)C(c1cc2ccccc2o1)n1c(=O)c(-c2ccccc2)nc2ccccc21 (stereo not given),.,.,.,.,0,.,.,.
O=C(NCc1ccccn1)c1cccn1-c1ncc(C(F)(F)F)cc1Cl,41*,-12,2,3,-4,-4,3,-1
Cc1ccc2c(c1)N(CC(=O)Nc1ccccc1F)C(=O)C(C)O2 (stereo not given),.,.,.,.,8,.,.,.
CN(Cc1cccc(C(F)(F)F)c1)C(=O)C1CCC(=O)N(CC2CCCCC2)C1 (stereo not given),-1,14,.,.,9,.,.,.
O=C1OCCC1Sc1nnc(-c2ccc(Cl)cc2Cl)o1 (stereo not given),33*,-35,.,25,29,.,67*,57*
COc1ccccc1OCC(=O)Nc1ccccn1,70*,19,-29,41,26,16,20*,3
COCCNC(=O)C1CCCN(C(=O)COc2ccc(Cl)cc2Cl)CC1 (stereo not given),.,.,.,.,-6,.,.,.
CCCN(CCC)Cc1cc(=O)oc2ccc3ccccc3c12,.,.,.,.,7,.,.,.
CC(C)(C)c1ccc(-c2conc2N)cc1,69*,.,-32,16,25,4,-5,-14
CNc1nc(-c2ccccn2)nnc1-c1ccccc1,1,-14,-2,23,-3,3,.,.
CN=c1scc(-c2ccccc2F)n1/N=C/c1ccc(O)c(O)c1O,22*,-65*,87*,47,84*,50*,92*,89*
O=C(O)c1cccc(N/N=C/c2ccc(-c3ccccc3)cc2)c1,28*,-34,47*,23,20,48*,54*,67*
O=C(Oc1ccc2ccccc2c1Br)N1CCCCCC1,22*,-35,-38,33,34,1,43*,26*
CCSc1ncc(Cl)c(C(=O)Nc2ccccc2OC)n1,3,-7,.,.,-4,.,.,.
Nc1nc(CSc2nc3ccccc3s2)nc(N2CCOCC2)n1,0,30,-12,13,0,11,.,.
Cc1[nH]c2ccccc2c1/C=N/NC(=O)c1ccccc1,-3,-4,.,.,15,.,.,.
CC1CCN(c2c([N+](=O)[O-])nn(-c3ccc4c(c3)OCCO4)[n+]2[O-])CC1,17*,-17,0,3,-6,12,14,-5
CS(=O)(=O)N(CC(=O)O)c1ccc(Oc2ccccc2)cc1,17*,-4,-2,18,5,0,3,-3
COC(=O)C1=CN(c2ccc(F)cc2)C(N)=C(C#N)C1c1cccc(OC)c1OC (stereo not given),.,.,.,.,-3,.,.,.
Cc1cc(C)c2nc(NC(=O)c3ccco3)sc2c1,18*,8,.,.,35,.,39*,33*
CCOC(=O)N1CCN(S(=O)(=O)c2cc(OCC(=O)NC3CCCCC3)c(C)cc2Cl)CC1,-6,-2,14,-6,4,6,.,.
COc1ccc(-n2ncc3c(NCCCN4CCOCC4)ncnc32)cc1,28*,-55*,-38,11,6,-6,32*,32*
COc1ccc(C(=O)Nc2nc3ccccc3[nH]2)cc1OC,6,9,-31,20,6,20,.,.
CCN(CC)c1ccc(C2C(C(=O)OC(C)C)C(=O)CC(C)(O)C2C(=O)OC(C)C)cc1 (stereo not given),32*,-8,-2,3,11,10,2,-2
COCCCNC(=O)c1cn(CCOC)c(=O)c2c1c1ccccc1n2C,-1,2,.,.,-21,.,.,.
SMILES,HSP90 refold inh,HSF1 inh,STAT1 inh,PPC-1+TRAIL kill,TRAIL sens C8,STAT3 blocker,HSP90 inh confirm,luciferase ctr
Cc1cc(C(=O)N/N=C2\CCCC(=O)C2)c(C)n1-c1ccccc1,31*,-36,-31,17,1,-7,-5,-18
COc1ccc(C(=O)Nc2ccc3ccccc3c2)c(OC)c1,24*,5,.,.,30,.,20*,9.8*
Nc1c(-c2ccccc2)cnn1-c1ccc(C(=O)O)cc1,25*,3,-36,30,5,-2,42*,4
COc1cc2cc(C(=O)N3CCOCC3)cc(-c3ccc(C)cc3)c2cc1OC,50*,-3,.,.,-18,.,5,1
Cc1ccccc1OCC(=O)N(CC(C)C)c1c(N)n(CC(C)C)c(=O)[nH]c1=O,45*,1,.,23,-12,.,-2,-2
COc1cccc(Sc2nc(-c3ccccc3)ncc2S(C)(=O)=O)c1,26*,-36,.,.,-2,.,15,14*
O=C(O)c1ccc(N/N=C/c2ccc(-c3ccc(Cl)cc3Cl)o2)cc1,56*,7,.,-18,20,.,-7,-30
CC(C)Oc1cccc(C(=O)NC(=S)Nc2ccccc2)c1,23*,-61*,-50,43,12,-2,20*,8
CCc1ccc(C2CC(c3ccco3)=NN2S(C)(=O)=O)cc1 (stereo not given),18*,10,-42,16,2,18,22*,13*
Cc1[nH]c(-c2ccco2)nc1C(=O)O,18*,2,3,7,-19,3,0,-3
Cc1ccc(S(=O)(=O)N2CC3(O)CN(C(=O)OC(C)C)N(C(=O)OC(C)C)CC3(OC(=O)NCC3CCCCC3)C2)cc1 (stereo not given),.,.,.,.,9,.,.,.
Cc1ccc(NC(=O)O/N=C/c2c(C)nn(C(C)(C)C)c2C)cc1Cl,86*,-93*,.,10,21,.,87*,88*
CCOCCCNC(=O)c1ccc2c(c1)N(CC)C(=O)c1ccccc1S2=O (stereo not given),-3,-9,.,.,12,.,.,.
COc1cc(OC)cc(C2C(C#N)=C(N)Oc3n[nH]c(-c4cccnc4)c32)c1 (stereo not given),18*,0,4,-8,-8,3,-3,-2
Cc1cc[n+](-c2[nH]c(=O)sc2/C=N/N=C(\[O-])c2ccccc2)cc1C,18*,-5,-6,8,3,4,-6,-14
CCCCC(CC)Cn1c(N)c(C#N)c2nc3ccccc3nc21 (stereo not given),-3,14,-11,2,-5,-5,.,.
Cc1oc2cc3c(C(=O)N4CCCCC4)c(C)oc3cc2c1C(=O)N1CCCCC1,74*,-41,-43,6,1,-31,68*,33*
COC1OC2COC(c3ccccc3)OC2C(O)C1NC(=O)c1ccccc1 (stereo not given),.,.,.,.,-16,.,.,.
CCCc1ccc(-c2ccc(C(=O)O)cc2)nc1,50*,-47,-36,11,11,23,56*,26*
CCCOc1ccc(F)cc1-c1cc(C(=O)NCc2cccc(Cl)c2)[nH]n1,.,.,.,.,-13,.,.,.
O=[N+]([O-])c1ccc(NC2CCCC2)cc1,20*,2,-6,24,5,-1,-7,-12
COC(=O)[C@]12CCCCC=C1N(Cc1ccco1)C(=O)[C@H](CC(=O)NCc1cccc3ccccc13)C2,.,.,.,.,-12,.,.,.
